For 9 molecules, growth results are on record in PubChem BioAssay (NCI).

The panel holds about 83,000 compounds, 20% with a hit somewhere; the sample as a whole holds those more often.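 In brief: 96-well plates, 48 h treatment, single concentration, percent growth endpoint.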 A number with no mark means an inactive call. Activity calls are given as the source filed them. The calls were made as follows: active = growth percent below 10; inactive = the rest.

Test systems include SR leukemia; RPMI-8226 leukemia; OVCAR-8 ovarian; OVCAR-5 ovarian; OVCAR-4 ovarian; SK-OV-3 ovarian; IGROV1 ovarian; OVCAR-3 ovarian; HS 578T breast; NCI/ADR-RES ovarian; T-47D breast; BT-549 breast; MDA-MB-435 melanoma; SW-620 colon; MCF7 breast; HCT-116 colon; KM12 colon; HCC-2998 colon.
What all share (assay): NCI-60 one-dose screen, 48 h (100 = growth as untreated, 0 = no growth, -100 = all killed)
Details in all cases: 10 µM

`CCOc1nc(-c2ccccc2)cc2c(O)c(C(=O)N/N=C/c3ccc(OC)cc3)[nH]c(=O)c12`: the growth in the assay with SR leukemia is 112%; with RPMI-8226 leukemia, 82.2%; with OVCAR-8 ovarian, 109%; in the assay with OVCAR-5 ovarian it was 125%; in the assay with OVCAR-4 ovarian, 98.3%; in the assay on SK-OV-3 ovarian, 95.5%. Besides, the growth is 82.3% in the assay with IGROV1 ovarian; 106% in the assay with OVCAR-3 ovarian; 96.8% in the assay with HS 578T breast; 105% in the assay with NCI/ADR-RES ovarian; 80.9% with T-47D breast; 123% in the assay with BT-549 breast. The growth in the assay with MDA-MB-435 melanoma is 113%; in the assay on SW-620 colon, 110%; in the assay on MCF7 breast, 101%; in the assay with HCT-116 colon, 109%; in the assay with KM12 colon it was 107%.
Consider `O=C(NNc1nc(N2CCCC2)nc(N2CCCC2)n1)c1ccccc1`, for which the growth in the assay with SR leukemia was 70.8%; in the assay with RPMI-8226 leukemia, 106%; in the assay with OVCAR-8 ovarian, 104%; in the assay on OVCAR-5 ovarian, 100%; with OVCAR-4 ovarian, 106%; in the assay on SK-OV-3 ovarian, 121%. Also, the growth in the assay with IGROV1 ovarian is 103%; in the assay with OVCAR-3 ovarian, 108%; with HS 578T breast, 104%; with NCI/ADR-RES ovarian it was 102%; in the assay with T-47D breast it was 97.6%; in the assay on BT-549 breast it was 112%. Further, the growth in the assay with SW-620 colon was 104%; with MCF7 breast, 96.2%; with HCT-116 colon, 109%; with HCC-2998 colon, 106%; with KM12 colon it was 104%.
With `Cc1ccc([P+](Cc2ccc([N+](=O)[O-])cc2)(c2ccc(C)cc2)c2ccc(C)cc2)cc1`, the growth in the assay on SR leukemia is 3.65% (active); with RPMI-8226 leukemia it was -25.3% (active); in the assay on OVCAR-8 ovarian it was 40.3%; in the assay on OVCAR-5 ovarian, 72.9%; in the assay with OVCAR-4 ovarian, 31.1%; in the assay on SK-OV-3 ovarian, 74.7%. Moreover, the growth was 11.9% in the assay on IGROV1 ovarian; 25.7% in the assay with OVCAR-3 ovarian; 86.9% in the assay on HS 578T breast; 100% in the assay with NCI/ADR-RES ovarian; 7.03% (active) in the assay on T-47D breast; 17.2% with BT-549 breast. Further, the growth in the assay on SW-620 colon is 45.2%; with MCF7 breast it was 29.7%; in the assay with HCT-116 colon it was 22%; in the assay with HCC-2998 colon, 31.3%; in the assay with KM12 colon, 16%.
With `C/C(=N\NC(=O)c1sc(=S)n(C)c1N)c1cc2ccccc2o1`, the growth in the assay on SR leukemia was 42.6%; in the assay with RPMI-8226 leukemia, 42.5%; in the assay with OVCAR-8 ovarian, 69.6%; with OVCAR-5 ovarian, 74.1%; with OVCAR-4 ovarian, 61%; in the assay with SK-OV-3 ovarian, 133%. For the same molecule, the growth in the assay with IGROV1 ovarian is 37.5%; in the assay on OVCAR-3 ovarian, 65%; with HS 578T breast it was 61.6%; in the assay on NCI/ADR-RES ovarian, 49.1%; in the assay with T-47D breast it was 78.2%; in the assay on BT-549 breast it was 87.2%. Further, the growth is 41% in the assay on MDA-MB-435 melanoma; 81.3% in the assay with SW-620 colon; 34.8% in the assay with MCF7 breast; 59.1% in the assay on HCT-116 colon; 21.5% with KM12 colon.
For `COc1cc(/C=C2\C(=O)Nc3cc(C)c(O)cc32)cc(OC)c1OC`, the growth was 21.4% in the assay on SR leukemia; -18.3% (active) with RPMI-8226 leukemia; 72.1% in the assay with OVCAR-8 ovarian; 94.5% in the assay on OVCAR-5 ovarian; 62.6% in the assay on OVCAR-4 ovarian; 77.5% in the assay with SK-OV-3 ovarian. The growth is 47.7% in the assay with IGROV1 ovarian; 35.7% with OVCAR-3 ovarian; 56.6% with HS 578T breast; 51.4% in the assay on NCI/ADR-RES ovarian; 39.2% in the assay with T-47D breast; 42.3% in the assay on BT-549 breast. Besides, the growth is 55.1% with SW-620 colon, 25.7% with MCF7 breast, 56.8% in the assay with HCT-116 colon and 21.9% in the assay with KM12 colon.
Take `CCOC(=O)c1c(O)c2cc(-c3ccccc3)nc(OCC)c2c(=O)n1C`: the growth in the assay on SR leukemia is 98%; with RPMI-8226 leukemia it was 39.2%; with OVCAR-8 ovarian, 104%; in the assay on OVCAR-5 ovarian, 104%; in the assay with OVCAR-4 ovarian, 90.1%; with SK-OV-3 ovarian, 107%. Also, the growth in the assay with IGROV1 ovarian was 69.8%; in the assay with OVCAR-3 ovarian it was 103%; in the assay on HS 578T breast it was 93%; in the assay on NCI/ADR-RES ovarian, 82.2%; with T-47D breast, 94.7%; in the assay on BT-549 breast it was 133%. Moreover, the growth in the assay on MDA-MB-435 melanoma was 90.1%; in the assay with SW-620 colon, 104%; with MCF7 breast, 93.8%; with HCT-116 colon, 87.7%; with KM12 colon it was 104%.
As for `CC(C)c1[nH]nc2c(NCc3ccc(-c4ccccn4)cc3)nc(SCCN(C)C)nc12`, the growth in the assay with SR leukemia is -10.3% (active); in the assay with RPMI-8226 leukemia it was -14.4% (active); in the assay with OVCAR-8 ovarian, 13.9%; in the assay with OVCAR-5 ovarian, 21.4%; in the assay on OVCAR-4 ovarian, -1.82% (active); in the assay with SK-OV-3 ovarian it was 8.24% (active). In addition, the growth in the assay on IGROV1 ovarian is 16.2%; with OVCAR-3 ovarian, 4.83% (active); with HS 578T breast, 21.4%; with NCI/ADR-RES ovarian, 7.1% (active); in the assay with T-47D breast it was -6.72% (active); in the assay on BT-549 breast, -43.1% (active). Besides, the growth in the assay on SW-620 colon is 9.8% (active); with MCF7 breast, 4.04% (active); with HCT-116 colon, 9.24% (active); in the assay on HCC-2998 colon, -15.7% (active); with KM12 colon, 8.47% (active).
For the molecule `COC(=O)[C@]12CC[C@@H](C)[C@H](C)[C@@H]1C1=CC[C@@H]3[C@@]4(C)C/C(=N\O)[C@H](O)[C@@]5(C)COC(=C45)C[C@@]3(C)[C@]1(C)CC2`, the growth in the assay on SR leukemia was -39.2% (active); in the assay on RPMI-8226 leukemia it was -41% (active); in the assay with OVCAR-8 ovarian it was -78.3% (active); with OVCAR-5 ovarian, -75.4% (active); in the assay with OVCAR-4 ovarian, -79.1% (active); with SK-OV-3 ovarian, -91.9% (active). Besides, the growth is -58.4% (active) in the assay on IGROV1 ovarian; -98.1% (active) with OVCAR-3 ovarian; -33.6% (active) in the assay with HS 578T breast; -62.5% (active) in the assay on NCI/ADR-RES ovarian; -84.6% (active) in the assay with T-47D breast; -79.8% (active) in the assay on BT-549 breast. The growth was -64.5% (active) with SW-620 colon; -71.1% (active) in the assay on MCF7 breast; -84.8% (active) with HCT-116 colon; -89.4% (active) in the assay with HCC-2998 colon; -80.9% (active) in the assay on KM12 colon.
With `CCOC(=O)c1c(Cl)c2c(n1Cc1cccc(OC)c1)-c1oncc1CC2`, the growth in the assay on SR leukemia was 8.61% (active); in the assay on RPMI-8226 leukemia, 35.4%; with OVCAR-8 ovarian, 37.4%; in the assay on OVCAR-5 ovarian, 74.3%; in the assay on OVCAR-4 ovarian, 56.7%; in the assay with SK-OV-3 ovarian, 17.2%. Moreover, the growth with IGROV1 ovarian is 23.5%; in the assay on OVCAR-3 ovarian, -34.9% (active); in the assay with HS 578T breast, -11.2% (active); in the assay on NCI/ADR-RES ovarian, 1.8% (active); with T-47D breast, 35.5%; in the assay on BT-549 breast, 21.7%. For the same molecule, the growth is 34.5% in the assay with SW-620 colon; 15.2% in the assay with MCF7 breast; 18.5% with HCT-116 colon; 39.8% in the assay with HCC-2998 colon; 25.9% in the assay on KM12 colon.
